Measured values as given in PubChem BioAssay AID623939 (Vanderbilt Specialized Chemistry Center, 2012).
Active and inactive are the calls of the source.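 How the source made its calls: active means a compound whose calcium signal at the M5 receptor changes in step with its dose; inactive means the rest.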

target: Muscarinic acetylcholine receptor M5 (Homo sapiens) (UniProt P08912); assay: off-target potentiation of hM5 acetylcholine response – CHO cells, Fluo-4 calcium, ACh EC20, selectivity assay for M4 PAM optimization project, SAR follow-up (AID 623939); details: series mostly up to 30 µM; response, % ACh max: at the top concentration
Sequence (P08912 whole entry, looked up): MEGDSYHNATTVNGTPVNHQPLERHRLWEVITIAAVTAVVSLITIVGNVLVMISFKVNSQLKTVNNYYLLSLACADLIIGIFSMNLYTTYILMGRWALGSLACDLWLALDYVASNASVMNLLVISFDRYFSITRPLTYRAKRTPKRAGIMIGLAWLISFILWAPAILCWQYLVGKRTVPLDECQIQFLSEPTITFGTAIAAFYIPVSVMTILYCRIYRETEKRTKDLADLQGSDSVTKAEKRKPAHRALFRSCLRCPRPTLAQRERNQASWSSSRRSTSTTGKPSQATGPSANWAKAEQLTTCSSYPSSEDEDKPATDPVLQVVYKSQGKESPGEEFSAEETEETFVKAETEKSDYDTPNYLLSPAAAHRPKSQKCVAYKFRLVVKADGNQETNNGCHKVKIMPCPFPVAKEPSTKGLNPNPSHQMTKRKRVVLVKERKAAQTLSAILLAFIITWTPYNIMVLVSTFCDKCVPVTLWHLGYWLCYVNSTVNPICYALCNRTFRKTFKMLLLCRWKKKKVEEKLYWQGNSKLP

response, % ACh max, inactive:
Cc1nc2sc(C(=O)NCCc3ccncc3)c(N)c2c(C)c1Cl 19.3, Cc1nc2sc(C(=O)NC3CC3)c(N)c2c(C)c1Cl 17.9, Cc1nc2sc(C(=O)NCc3cccc(F)c3F)c(N)c2c(C)c1Cl 16.2, COc1ccc(C)c2sc(NC(=O)c3ccncc3)nc12 10.5, Cc1nc2sc(C(=O)NCc3ccncn3)c(N)c2c(C)c1Cl 15.2, Cc1nc2sc(C(=O)NCc3nccs3)c(N)c2c(C)c1Cl 18.3

outcome, inactive:
Cc1nc2sc(C(=O)NCc3ccccc3)c(N)c2c(C)c1Cl, Cc1nc2sc(C(=O)NCc3ccc4c(c3)OCO4)c(N)c2c(C)c1Cl, Cc1nc2sc(C(=O)NCc3cccnc3)c(N)c2c(C)c1Cl, Cc1nc2sc(C(=O)NCc3ccncc3)c(N)c2c(C)c1Cl
